Test results from PubChem BioAssay AID1159580 (chemical genetic matrix, 2015).
The whole screen tested about 5,500 compounds, of which about 2,000 (36%) were called active. Not shown: some 18% with an inconclusive outcome. Rule as the data show it: active = normalized growth mostly below about 0.91 (no sharp cut-off); inconclusive = no clear call, values can overlap the other calls; inactive = mostly above about 0.92. This is one part of the list.

Experiment: chemical genetic growth profiling, strain panel (AID 1159580);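 also: tested at 20 µM; growth read once vehicle control cultures reached saturation at 30 °C; 1 = growth at the plate median or of vehicle wells; lower values mean less growth of the strain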
Details: growth OD

Measured: normalized growth

CC(=O)c1cc2c(cc1O)OC(C)(C)C=C2
inactive: S. cerevisiae deletion strains, locus YAL013W, strain DEP1, stronger effect = lower value 0.991 | S. cerevisiae deletion strains, locus YBR021W, strain FUR4, stronger effect = lower value 1.01 | S. cerevisiae deletion strains, locus YBR229C, strain ROT2, stronger effect = lower value 0.983 | S. cerevisiae deletion strains, locus YCL029C, strain bik1, stronger effect = lower value 0.993 | S. cerevisiae deletion strains, locus YDL035C, strain GPR1, stronger effect = lower value 1 | S. cerevisiae deletion strains, locus YDL074C, strain BRE1, stronger effect = lower value 0.974 | S. cerevisiae deletion strains, locus YDL101C, strain DUN1, stronger effect = lower value 0.999 | S. cerevisiae deletion strains, locus YDL134C, strain PPH21, stronger effect = lower value 1.01 | S. cerevisiae deletion strains, locus YDL185W, strain tfp1, stronger effect = lower value 0.993 | S. cerevisiae deletion strains, locus YDL192W, strain arf1, stronger effect = lower value 0.976 | S. cerevisiae deletion strains, locus YDR162C, strain NBP2, stronger effect = lower value 1 | S. cerevisiae deletion strains, locus YDR318W, strain mcm21, stronger effect = lower value 0.999 | S. cerevisiae deletion strains, locus YDR388W, stronger effect = lower value 0.992 | S. cerevisiae deletion strains, locus YDR502C, strain sam2, stronger effect = lower value 1 | S. cerevisiae deletion strains, locus YER110C, stronger effect = lower value 0.979 | S. cerevisiae deletion strains, locus YER155C, strain BEM2, stronger effect = lower value 0.975 | S. cerevisiae deletion strains, locus YER167W, strain BCK2, stronger effect = lower value 0.96 | S. cerevisiae deletion strains, locus YGL078C, strain dbp3, stronger effect = lower value 1.03 | S. cerevisiae deletion strains, locus YGL086W, strain mad1, stronger effect = lower value 0.972 | S. cerevisiae deletion strains, locus YGL248W, strain PDE1, stronger effect = lower value 0.997 | S. cerevisiae deletion strains, locus YGR078C, strain PAC10, stronger effect = lower value 1.01 | S. cerevisiae deletion strains, locus YGR135W, strain pre9, stronger effect = lower value 1.02 | S. cerevisiae deletion strains, locus YGR252W, strain gcn5, stronger effect = lower value 1.07 | S. cerevisiae deletion strains, locus YHR079C, strain IRE1 (second series), stronger effect = lower value 0.988 | S. cerevisiae deletion strains, locus YHR094C, strain hxt1, stronger effect = lower value 0.983 | S. cerevisiae deletion strains, locus YHR129C, strain ARP1, stronger effect = lower value 0.991 | S. cerevisiae deletion strains, locus YHR200W, strain rpn10, stronger effect = lower value 0.97 | S. cerevisiae deletion strains, locus YIL066C, strain RNR3, stronger effect = lower value 0.979 | S. cerevisiae deletion strains, locus YIL073C, strain SPO22, stronger effect = lower value 1.03 | S. cerevisiae deletion strains, locus YIL125W, strain kgd1, stronger effect = lower value 0.974 | S. cerevisiae deletion strains, locus YIR030C, strain dcg1, stronger effect = lower value 0.982 | S. cerevisiae deletion strains, locus YJL095W, strain BCK1, stronger effect = lower value 1.02 | S. cerevisiae deletion strains, locus YJL134W, strain LCB3, stronger effect = lower value 0.98 | S. cerevisiae deletion strains, locus YJL168C, strain set2, stronger effect = lower value 0.991 | S. cerevisiae deletion strains, locus YJL187C, strain SWE1 (second series), stronger effect = lower value 1.03 | S. cerevisiae deletion strains, locus YJR043C, strain POL32, stronger effect = lower value 0.935 | S. cerevisiae deletion strains, locus YKL009W, strain mrt4, stronger effect = lower value 1.01 | S. cerevisiae deletion strains, locus YKL068W, stronger effect = lower value 0.973 | S. cerevisiae deletion strains, locus YKL085W, strain MDH1 (second series), stronger effect = lower value 0.976 | S. cerevisiae deletion strains, locus YKL085W, strain MDH1, stronger effect = lower value 0.976 | S. cerevisiae deletion strains, locus YKL190W, strain CNB1, stronger effect = lower value 0.991 | S. cerevisiae deletion strains, locus YKR001C, strain vps1, stronger effect = lower value 0.968 | S. cerevisiae deletion strains, locus YLR039C, strain RIC1, stronger effect = lower value 0.952 | S. cerevisiae deletion strains, locus YLR058C, strain SHM2, stronger effect = lower value 0.999 | S. cerevisiae deletion strains, locus YLR102C, strain apc9, stronger effect = lower value 0.981 | S. cerevisiae deletion strains, locus YLR268W, strain sec22, stronger effect = lower value 0.99 | S. cerevisiae deletion strains, locus YLR330W, strain CHS5, stronger effect = lower value 0.983 | S. cerevisiae deletion strains, locus YLR418C, strain cdc73, stronger effect = lower value 0.964 | S. cerevisiae deletion strains, locus YML016C, strain PPZ1, stronger effect = lower value 0.938 | S. cerevisiae deletion strains, locus YML032C, strain rad52, stronger effect = lower value 0.993 | S. cerevisiae deletion strains, locus YML124C, strain tub3, stronger effect = lower value 0.965 | S. cerevisiae deletion strains, locus YMR078C, strain ctf18, stronger effect = lower value 0.956 | S. cerevisiae deletion strains, locus YMR223W, strain ubp8, stronger effect = lower value 1.01 | S. cerevisiae deletion strains, locus YMR307W, strain GAS1, stronger effect = lower value 1.15 | S. cerevisiae deletion strains, locus YNL067W, strain RPL9B, stronger effect = lower value 1.01 | S. cerevisiae deletion strains, locus YNL233W, strain BNI4, stronger effect = lower value 0.991 | S. cerevisiae deletion strains, locus YNL250W, strain rad50, stronger effect = lower value 0.997 | S. cerevisiae deletion strains, locus YNL271C, strain bni1, stronger effect = lower value 0.977 | S. cerevisiae deletion strains, locus YNL298W, strain CLA4, stronger effect = lower value 1.01 | S. cerevisiae deletion strains, locus YNL307C, strain MCK1, stronger effect = lower value 0.975 | S. cerevisiae deletion strains, locus YNR052C, strain pop2, stronger effect = lower value 1.06 | S. cerevisiae deletion strains, locus YOL012C, strain htz1 0.862 | S. cerevisiae deletion strains, locus YOL147C, strain pex11, stronger effect = lower value 0.96 | S. cerevisiae deletion strains, locus YOR061W, strain CKA2, stronger effect = lower value 0.982 | S. cerevisiae deletion strains, locus YOR069W, strain VPS5, stronger effect = lower value 0.989 | S. cerevisiae deletion strains, locus YOR136W, strain idh2, stronger effect = lower value 1.01 | S. cerevisiae deletion strains, locus YOR144C, strain elg1, stronger effect = lower value 0.984 | S. cerevisiae deletion strains, locus YOR184W, strain ser1, stronger effect = lower value 0.901 | S. cerevisiae deletion strains, locus YOR316C, strain cot1, stronger effect = lower value 0.985 | S. cerevisiae deletion strains, locus YPR119W, strain clb2, stronger effect = lower value 0.982 | S. cerevisiae deletion strains, locus YPR141C, strain kar3, stronger effect = lower value 0.962 | S. cerevisiae deletion strains, locus YPR163C, strain tif3, stronger effect = lower value 0.993 | S. cerevisiae deletion strains, locus YPR167C, strain met16, stronger effect = lower value 0.993 | S. cerevisiae deletion strains, strain wtn01, stronger effect = lower value 0.947 | S. cerevisiae strains, strain wild type, stronger effect = lower value 0.983
active: S. cerevisiae deletion strains, locus YDR101C, strain arx1, stronger effect = lower value 0.891 | S. cerevisiae deletion strains, locus YLR371W, strain rom2, stronger effect = lower value 0.808
